Measured values reported in PubChem BioAssay (NCATS).
Where “and” joins values, the source holds several entries; their conditions need not be identical. Equal entries are not always repeated. Results filed as inconclusive are left out. Calls of active or inactive are those of the source. Unless noted, the call rests on the fitted dose curve; in most records, active means well fitted curve in either direction with a large enough effect (not every such curve was filed as active); inconclusive means small, poorly fitted or top-dose-only effect, or another doubt; inactive means flat fitted curve, though single readings scatter.

Key:
[1] = AP1 Signaling Pathway (AID 357); settings: ME-180 (cervical carcinoma) AP-1-bla reporter, EGF-induced, beta-lactamase ratio, 5 h; at 7.69 µM (top of the series) unless noted;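 further: ME-180 reporter cells stimulated with EGF at its EC50 level; on the % scale 0 is the no-effect control and ±100 the full control effect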
Procedure, shortened: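 Read-out was the 460nm/530nm emission ratio (excitation 405nm) after CCF4 loading for 2.5 hours at room temperature. Cells carried an AP-1-driven beta-lactamase reporter, were stimulated with EC50 EGF plus compound for 5 hours, and AC50 values came from titrations.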

[2] = NFAT Signaling Pathway (AID 444); settings: Jurkat NFAT-bla M1, carbachol, beta-lactamase ratio, 5 h; at 7.69 µM (top of the series) unless noted;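 further: carbachol stimulus at about its EC50 of 1 µM final; on the % scale 0 is the no-effect control and ±100 the full control effect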
Procedure, shortened: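 Read-out: CCF4 FRET ratio (460 nm/530 nm) after 1 h RT dye loading, used for %activity and AC50 from titration series. Cells: Jurkat NFAT-β-lactamase/M1 line, treated with compound plus 1 uM carbachol for 5 h, 37 °C.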

[3] = Stat Signaling Pathway (AID 446);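 further: ME-180 cervical cancer cells given 40 pM IL-6 alongside compound; SIE-controlled beta-lactamase reporter measured as 460/530 nm FRET emission ratio; on the % scale 0 is the no-effect control and ±100 the full control effect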
Procedure, shortened: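 Compound effects on IL-6-induced STAT reporter activity were measured in ME-180 cells. After overnight culture, cells were co-treated with 40 pM IL-6 for 5 hrs before beta-lactamase substrate loading at room temperature.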

[4] = target: Glucocorticoid receptor (Homo sapiens) (UniProt P04150); assay: GR-GFP Redistribution (AID 450;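 active means compounds whose dose series gives a full or clear partial fitted curve of increased nuclear translocation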; further: potency means the concentration at half of the fitted maximal effect); settings: U2OS GR-GFP nuclear translocation, laser cytometry, 2 h
[5] = target: Ubiquitin carboxyl-terminal hydrolase 1 (Homo sapiens) (UniProt O94782); assay: Inhibitors of USP1/UAF1: Pilot qHTS (AID 504865; active means well fitted curve in the direction sought with a large enough effect; an effect the other way counts as inactive or inconclusive;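 further: rhodamine fluorescence freed from ubiquitin-rhodamine substrate followed over time; top concentration of the series differs between compounds; on the % scale 0 is the no-effect control and ±100 the full control effect; nearly all actives have a fitted effect of over 35% in size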)
Procedure, shortened: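 Enzyme-free wells gave the negative control, while test wells held 1nM USP1/UAF1 preincubated with compound for 15 min at room temperature. Ub-Rho at 150nM final started the reaction, and fluorescence at 480/540 nm was recorded kinetically.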

[6] = target: Lysosomal acid glucosylceramidase (Homo sapiens) (UniProt P04062); assay: Glucocerebrosidase-p2 (AID 348; in the data active means potency below about 10 µM; further: potency means the concentration at half of the fitted maximal effect); settings: purified GBA, blue fluorogenic substrate, 40 min
Procedure, shortened: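 Normal human glucocerebrosidase (0.2 nM) with blue fluorogenic substrate (80 uM final) in citrate/phosphate pH 5.9 with 10mM sodium taurocholate, 0.01% tween-20; 40 min RT, NaOH/glycine stop; fluorescence Ex 365/Em 440; AC50 from a titration from 0.6 nM upwards.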

[7] = target: Cytochrome P450 3A4 (Homo sapiens) (UniProt P08684); assay: qHTS Assay for Inhibitors and Substrates of Cytochrome P450 3A4 (AID 884; active means well fitted curve in the direction sought with a large enough effect; an effect the other way counts as inactive or inconclusive; further: nearly all actives have a fitted effect of over 50% in size; further: potency means the concentration at half of the fitted maximal effect)
Procedure, shortened: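 Luminescent readout of luciferin produced by CYP3A4 (20 nM) dealkylation of Luciferin-PPXE, 25 uM (its KM). NADPH-driven reaction ran 60 min at RT after 10 min compound preincubation; data scaled to 57 uM ketoconazole as 100% inhibition.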

[8] = Cell Viability - BJ (AID 421; calls by dose curve;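 further: potency means the concentration at half of the fitted maximal effect; cells exposed to compound for 40 hours at 37 °C before readout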); settings: BJ fibroblast viability, qHTS
Procedure, shortened: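 Luminescent ATP signal (CellTiter-Glo, 20 min at room temperature) served as the read-out of viable BJ cells after 40 hours of compound treatment. Responses were scaled between DMSO and 100 uM tamoxifen, and AC50 values were obtained by Hill modeling.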

[9] = Cell Viability - Hek293 (AID 427;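 active means compounds whose dose-response curve shows a full or clear partial loss of cell viability, called from curve shape rather than a numeric limit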;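 further: potency means the concentration at half of the fitted maximal effect; cells exposed to compound for 40 hours at 37 °C before reading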); settings: qHTS
Procedure, shortened: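 Luminescent ATP read-out (CellTiter-Glo, 20 min RT) after 40 hr compound exposure at 37 °C in complete medium. Signal normalized to DMSO (basal) and 100 uM tamoxifen (100% inhibition); concentration-response fitted with the standard Hill equation to give AC50.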

[10] = Cell Viability - HepG2 (AID 433; calls by dose curve;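 further: potency means the concentration at half of the fitted maximal effect; potency for ATP loss meaning cytotoxicity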); settings: qHTS
Procedure, shortened: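 In this qHTS format, a 40 h, 37 °C compound incubation of HepG2 cells in complete medium precedes a 20 min CellTiter-Glo step at room temperature. Tamoxifen and doxorubicin serve as positive controls; Hill-equation fits yield AC50.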

[11] = Cell Viability - MRC5 (AID 434; calls by dose curve;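 further: potency means the concentration at half of the fitted maximal effect; potency reflects cytotoxicity seen as loss of intracellular ATP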); settings: MRC5 lung fibroblast viability, qHTS
Procedure, shortened: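 AC50 values come from Hill-equation fits of intracellular ATP loss, measured by CellTiter-Glo luminescence. Normal lung fibroblasts (MRC5) had 40 hr compound treatment at 37 C, normalized between DMSO and 100 uM tamoxifen.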

[12] = Cell Viability - SK-N-SH (AID 435; calls by dose curve;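 further: potency means the concentration at half of the fitted maximal effect; compound exposure lasted 40 h at 37 °C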); settings: SK-N-SH neuroblastoma cell viability qHTS
Procedure, shortened: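 Human neuroblastoma line, 40 h exposure at 37 °C, ATP quantified via luciferase luminescence; DMSO and 100 uM tamoxifen define 0 and 100% inhibition for AC50 fitting.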

[13] = Cell Viability - Renal Proximal Tubule (AID 545; active means well fitted curve in the direction sought with a large enough effect; an effect the other way counts as inactive or inconclusive;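 further: 0% = DMSO only and -100% = 100 µM tamoxifen; nearly all actives have a fitted effect of over 40% in size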); settings: renal proximal tubule cells viability, primary cells of rat origin; at 91.7 µM (top of the series)
Procedure, shortened: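 In this qHTS format, normal rat kidney-derived proximal tubule cells in complete culture medium receive compound titrations, then sit 40 hours at 37 °C before luciferase-based ATP quantitation; potency is reported as AC50 from concentration-response curves.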

[14] = qHTS Assay for Identification of Small Molecule Inducers of Hypoxia Response (AID 2120; active means well fitted curve in the direction sought with a large enough effect in the signal ratio, with a control signal flat, not every such curve was filed as active; the % refers to the signal ratio; further: 0% is about no effect)
Procedure, shortened: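 Reporter induction read as the CCF4 blue/green (460nm/530nm) emission ratio after 2.5 h dye loading at room temperature. ME-180 HRE-beta-lactamase cells received titrated compounds for 17 h at 37 degrees Celsius; AC50 values derived.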

[15] = qHTS assay for small molecule antagonists of retinoid X receptor alpha signaling (AID 588546; active means well fitted inhibition curve with a large enough effect in the signal ratio, with a control signal flat, not every such curve was filed as active; the % refers to the signal ratio;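 further: cells stimulated with 9-cis-retinoic acid as agonist; on the % scale 0 is the no-effect control and ±100 the full control effect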); settings: HEK293T RXRa-UAS-bla, beta-lactamase ratio, antagonist mode; measured here: W530 green channel, cytotoxicity proxy
Procedure, shortened: (§1)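 Beta-lactamase reporter inhibition, read as CCF4 fluorescence ratio (ex 405, em 460/530 nm) after 2 h at RT. HEK293T UAS-bla cells, 2500/well, were stimulated with 9-cis-RA at 500 or 100 nM final alongside test compound for 18 h at 37 C.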

[16] = target: Retinoic acid receptor RXR-alpha (Homo sapiens) (UniProt P19793); assay: as above; settings: HEK293T RXRa-UAS-bla, beta-lactamase ratio, antagonist mode
Procedure, shortened: as §1

[17] = qHTS assay for environmental chemicals that activate the Aryl hydrocarbon Receptor (AhR) signaling pathway (AID 651777; active means well fitted curve in the direction sought with a large enough effect; an effect the other way counts as inactive or inconclusive; further: % of control where 0% means no effect; nearly all actives have a fitted effect of over 15% in size); settings: 1A2-DRE human hepatoma cells, luciferase, 24 h; activation: stronger effect = higher value
Procedure, shortened: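 Luminescence (One-Glo, 30 min, room temperature) reports AhR-driven luciferase in stably transfected human hepatoma cells bearing DRE and CYP1A2 promoter. Cells (1,200/well) were treated with compound for 24 hr at 37 C in qHTS format.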

[18] = target: Peroxisome proliferator-activated receptor alpha (Homo sapiens) (UniProt Q07869); assay: qHTS assay for small molecule agonists of the peroxisome proliferator-activated receptor alpha (PPARalpha) signaling pathway (AID 651778; active means well fitted curve in the direction sought with a large enough effect; an effect the other way counts as inactive or inconclusive; further: % of control where 0% means no effect); settings: PathHunter PPARalpha complementation, chemiluminescence, 6 h; max response: stronger effect = higher value
Procedure, shortened: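 Chemiluminescence from complemented enzyme reported PPARalpha activation in cells after 6 hr of compound treatment at 37 C. The detection reagent was incubated for 60 min at room temperature, and compounds were scored as agonists.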

[19] = qHTS assay for small molecule agonists of the antioxidant response element (ARE) signaling pathway measured by Nrf2-dependant transcriptional activity - cell viability counter screen (AID 720653; active means well fitted curve in the direction sought with a large enough effect in the repeat runs; an effect the other way counts as inactive or inconclusive; further: on the % scale 0 is the no-effect control and ±100 the full control effect); settings: ARE-bla HepG2 viability, CellTiter-Glo ATP luminescence, 16 h; max response: stronger effect = lower value
Procedure, shortened: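 Cytotoxicity counter screen: intracellular ATP quantified by CellTiter-Glo luminescence in the same ARE-bla HepG2 plates, after 16 h compound exposure and a 2 h beta-lactamase substrate step.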

[20] = qHTS assay for cell viability of HEK293 cells (AID 743288; active means well fitted curve in the direction sought with a large enough effect; an effect the other way counts as inactive or inconclusive; further: on the % scale 0 is the no-effect control and ±100 the full control effect; nearly all actives have a fitted effect of over 50% in size); settings: ATP luminescence (CellTiter-Glo), 18 h; max response: stronger effect = lower value
Procedure, shortened: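 HEK293, 18 h, 37 C, ATP luminescence. Cells at 2,000/well were allowed at least 5 h to settle before dosing; CellTiter-Glo developed 30 min at RT.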

Sequence of Peroxisome proliferator-activated receptor alpha (Homo sapiens) (Q07869 whole entry, looked up): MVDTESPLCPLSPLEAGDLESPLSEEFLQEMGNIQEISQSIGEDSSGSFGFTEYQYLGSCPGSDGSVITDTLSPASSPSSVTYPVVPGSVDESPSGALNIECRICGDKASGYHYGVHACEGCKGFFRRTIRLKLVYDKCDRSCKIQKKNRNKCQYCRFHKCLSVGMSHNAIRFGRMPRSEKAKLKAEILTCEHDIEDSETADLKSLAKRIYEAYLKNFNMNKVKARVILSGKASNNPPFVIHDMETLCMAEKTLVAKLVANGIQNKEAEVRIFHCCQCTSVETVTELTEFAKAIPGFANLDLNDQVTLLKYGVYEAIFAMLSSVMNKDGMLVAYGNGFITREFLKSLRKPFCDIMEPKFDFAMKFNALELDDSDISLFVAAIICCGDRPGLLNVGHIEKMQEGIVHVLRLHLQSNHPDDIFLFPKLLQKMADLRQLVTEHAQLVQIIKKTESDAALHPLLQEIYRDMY
Sequence of Cytochrome P450 3A4 (Homo sapiens) (P08684 whole entry, looked up): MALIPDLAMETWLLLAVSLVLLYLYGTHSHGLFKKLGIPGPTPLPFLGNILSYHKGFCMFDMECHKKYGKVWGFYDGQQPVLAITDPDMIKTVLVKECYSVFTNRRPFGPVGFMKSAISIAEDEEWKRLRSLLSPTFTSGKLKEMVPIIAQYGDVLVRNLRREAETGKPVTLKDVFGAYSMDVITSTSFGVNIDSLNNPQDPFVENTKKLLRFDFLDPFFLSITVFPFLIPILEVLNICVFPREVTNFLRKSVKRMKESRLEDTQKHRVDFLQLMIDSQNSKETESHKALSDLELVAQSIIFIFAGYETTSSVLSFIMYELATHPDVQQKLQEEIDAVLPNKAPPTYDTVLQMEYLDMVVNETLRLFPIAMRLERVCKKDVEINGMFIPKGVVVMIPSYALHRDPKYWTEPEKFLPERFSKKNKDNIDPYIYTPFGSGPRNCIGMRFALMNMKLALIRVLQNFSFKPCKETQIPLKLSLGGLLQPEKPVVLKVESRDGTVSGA
Sequence of Ubiquitin carboxyl-terminal hydrolase 1 (Homo sapiens) (O94782 whole entry, looked up): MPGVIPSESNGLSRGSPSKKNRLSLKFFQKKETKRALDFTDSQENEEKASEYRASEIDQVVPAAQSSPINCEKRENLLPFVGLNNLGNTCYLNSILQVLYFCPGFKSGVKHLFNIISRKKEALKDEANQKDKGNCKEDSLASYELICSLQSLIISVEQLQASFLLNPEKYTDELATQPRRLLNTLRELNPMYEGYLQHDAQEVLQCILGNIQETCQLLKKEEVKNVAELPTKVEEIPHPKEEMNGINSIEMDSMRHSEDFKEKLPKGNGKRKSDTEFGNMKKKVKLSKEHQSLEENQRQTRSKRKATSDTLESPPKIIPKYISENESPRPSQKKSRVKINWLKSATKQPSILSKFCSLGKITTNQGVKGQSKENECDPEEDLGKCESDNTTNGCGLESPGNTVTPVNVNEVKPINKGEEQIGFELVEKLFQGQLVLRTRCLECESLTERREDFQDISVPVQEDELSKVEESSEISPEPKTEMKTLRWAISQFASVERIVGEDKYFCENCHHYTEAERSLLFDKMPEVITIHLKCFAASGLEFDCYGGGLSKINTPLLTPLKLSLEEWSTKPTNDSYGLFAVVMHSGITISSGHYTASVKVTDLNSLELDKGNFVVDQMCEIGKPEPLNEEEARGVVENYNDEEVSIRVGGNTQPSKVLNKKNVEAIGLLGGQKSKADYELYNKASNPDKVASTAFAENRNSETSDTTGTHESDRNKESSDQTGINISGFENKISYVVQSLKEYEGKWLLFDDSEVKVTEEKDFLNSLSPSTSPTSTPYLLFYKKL
Sequence of Retinoic acid receptor RXR-alpha (Homo sapiens) (P19793 whole entry, looked up): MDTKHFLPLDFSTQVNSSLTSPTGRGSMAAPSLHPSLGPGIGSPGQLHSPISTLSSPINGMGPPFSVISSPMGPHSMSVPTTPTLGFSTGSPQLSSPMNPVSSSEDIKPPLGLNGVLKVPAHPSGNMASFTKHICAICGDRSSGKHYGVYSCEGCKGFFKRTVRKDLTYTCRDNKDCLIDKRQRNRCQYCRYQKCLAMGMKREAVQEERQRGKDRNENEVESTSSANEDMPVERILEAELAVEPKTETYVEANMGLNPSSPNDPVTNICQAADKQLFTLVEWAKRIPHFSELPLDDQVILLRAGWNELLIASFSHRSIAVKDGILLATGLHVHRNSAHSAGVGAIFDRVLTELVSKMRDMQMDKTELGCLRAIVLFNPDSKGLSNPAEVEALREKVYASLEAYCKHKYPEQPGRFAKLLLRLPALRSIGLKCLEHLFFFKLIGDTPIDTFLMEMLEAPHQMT
Sequence of Lysosomal acid glucosylceramidase (Homo sapiens) (P04062 whole entry, looked up): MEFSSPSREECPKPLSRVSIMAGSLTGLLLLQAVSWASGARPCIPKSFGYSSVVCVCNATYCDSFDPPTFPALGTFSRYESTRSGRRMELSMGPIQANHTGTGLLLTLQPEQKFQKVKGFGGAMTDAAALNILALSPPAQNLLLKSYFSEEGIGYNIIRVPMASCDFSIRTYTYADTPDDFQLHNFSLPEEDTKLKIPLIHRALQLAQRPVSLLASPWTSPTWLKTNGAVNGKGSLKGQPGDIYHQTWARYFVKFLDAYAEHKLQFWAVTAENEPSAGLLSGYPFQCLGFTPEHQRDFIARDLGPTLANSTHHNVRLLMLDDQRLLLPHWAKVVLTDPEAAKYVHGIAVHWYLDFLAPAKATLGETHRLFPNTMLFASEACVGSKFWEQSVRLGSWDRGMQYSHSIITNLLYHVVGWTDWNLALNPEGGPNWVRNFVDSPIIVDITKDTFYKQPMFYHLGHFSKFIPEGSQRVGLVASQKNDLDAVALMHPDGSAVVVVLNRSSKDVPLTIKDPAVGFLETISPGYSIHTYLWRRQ
Sequence of Glucocorticoid receptor (Homo sapiens) (P04150 whole entry, looked up): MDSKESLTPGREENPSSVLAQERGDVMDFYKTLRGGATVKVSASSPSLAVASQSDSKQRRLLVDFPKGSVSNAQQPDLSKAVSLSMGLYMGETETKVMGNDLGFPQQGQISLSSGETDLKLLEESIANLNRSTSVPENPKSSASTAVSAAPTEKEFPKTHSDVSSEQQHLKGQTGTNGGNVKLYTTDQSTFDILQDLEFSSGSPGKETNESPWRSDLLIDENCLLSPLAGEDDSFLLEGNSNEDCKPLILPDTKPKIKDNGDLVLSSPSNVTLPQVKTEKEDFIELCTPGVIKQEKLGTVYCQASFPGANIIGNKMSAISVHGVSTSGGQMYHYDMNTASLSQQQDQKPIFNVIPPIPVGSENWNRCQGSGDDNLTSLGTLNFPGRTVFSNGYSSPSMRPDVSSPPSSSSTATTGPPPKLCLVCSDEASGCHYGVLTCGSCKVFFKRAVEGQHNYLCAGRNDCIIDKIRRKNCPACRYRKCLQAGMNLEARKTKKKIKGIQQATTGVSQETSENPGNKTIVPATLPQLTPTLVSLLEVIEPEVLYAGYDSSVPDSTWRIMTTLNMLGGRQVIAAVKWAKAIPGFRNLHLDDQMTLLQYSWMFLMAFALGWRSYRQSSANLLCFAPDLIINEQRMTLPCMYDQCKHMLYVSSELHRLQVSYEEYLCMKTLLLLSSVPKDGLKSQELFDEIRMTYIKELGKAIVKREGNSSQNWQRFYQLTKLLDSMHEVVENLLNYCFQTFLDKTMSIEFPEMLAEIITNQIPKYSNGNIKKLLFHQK

Cc1ccccc1-c1ccc2ncnc(NCCN3CCOCC3)c2c1
activity change, negative = inhibition [1]: 13.8% (inactive)
activity change, negative = inhibition [2]: -0.729% (inactive)
outcome [3]: inactive
Potency [4]: > 46 µM (inactive)
Potency [5]: inactive

CN(C)c1nc(-c2cccc(NS(C)(=O)=O)c2)nc2ccccc12
Potency [6]: > 11.4 µM (inactive)
activity change, negative = inhibition [1]: 11.2% (inactive)
activity change, negative = inhibition [2]: 10.8% (inactive)
outcome [3]: inactive
Potency [4]: > 46 µM (inactive)
Potency [7]: 6.31 µM (active)
Potency [5]: inactive

O=c1cnc2cnc(N3CCOCC3)nc2n1Cc1cccs1
Potency [6]: > 11.4 µM (inactive)
activity change, negative = inhibition [1]: -3.18% (inactive)
activity change, negative = inhibition [2]: -0.57% (inactive)
outcome [3]: inactive
Potency [4]: > 9.22 µM (inactive)
Potency [5]: inactive

CN(C)c1ccc(-c2cncnc2NCCc2cnc[nH]2)cc1
activity change, negative = inhibition [1]: -28.6% (inactive)
activity change, negative = inhibition [2]: -15.1% (inactive)
outcome [3]: inactive
Potency [4]: > 46 µM (inactive)
Potency [5]: inactive

C=CCc1ccc(OC)c(OC)c1
Potency [8]: > 92 µM (inactive)
Potency [9]: > 92 µM (inactive)
Potency [10]: > 92 µM (inactive)
Potency [11]: > 92 µM (inactive)
Potency [12]: > 92 µM (inactive)
activity change, negative = cytotoxicity [13]: -5.61% (inactive)
Potency [7]: inactive
outcome [14]: inactive
max response [15]: -6.05% and 0.363%
max response [16]: 9.84% (inactive) and -24.7% (inactive)
activation [17]: 0.456% (inactive) and 0.0921% (inactive)
max response [18]: 8.14% (inactive) and -0.977% (inactive)
max response [19]: -3.29% (inactive) and -7.51% (inactive)
max response [20]: 3.16% (inactive) and -7.18% (inactive)

CNc1ncncc1-c1ccccc1CN(C)C
Potency [6]: > 11.4 µM (inactive)
activity change, negative = inhibition [1]: 7.24% (inactive)
activity change, negative = inhibition [2]: -28.4% (inactive)
outcome [3]: inactive
Potency [4]: > 46 µM (inactive)

CCCCCCCCCCCC(=O)O
Potency [8]: > 92 µM (inactive)
Potency [9]: > 92 µM (inactive)
Potency [10]: > 92 µM (inactive)
Potency [11]: > 92 µM (inactive)
Potency [12]: > 92 µM (inactive)
activity change, negative = cytotoxicity [13]: -7.81% (inactive) and -14% (inactive)
Potency [7]: inactive
outcome [14]: inactive
max response [15]: 24.4% and 28.8%
max response [16]: -14.3% (inactive) and -10.1% (inactive)
activation [17]: 0.903% (inactive) and 1.44% (inactive)
max response [18]: 9.6% (inactive) and 16.5% (inactive)
max response [19]: 8.32% (inactive) and -0.379% (inactive)
max response [20]: -8.75% (inactive) and -7.33% (inactive)

Cc1nc2cnc(N3CCOCC3)nc2n(CCc2ccccc2)c1=O
Potency [6]: > 11.4 µM (inactive)
activity change, negative = inhibition [1]: 3.7% (inactive)
activity change, negative = inhibition [2]: 15.3% (inactive)
outcome [3]: inactive
Potency [4]: > 9.22 µM (inactive)
Potency [5]: inactive

CN(C)C(=O)c1ccc(-c2ccc3ncnc(Nc4ccc(F)cc4)c3c2)cc1
Potency [6]: > 11.4 µM (inactive)
activity change, negative = inhibition [2]: 24.8% (inactive)
outcome [3]: inactive
Potency [4]: > 46 µM (inactive)
Potency [5]: inactive

COc1ccccc1CNc1nc(-c2cccc(NS(C)(=O)=O)c2)nc2ccccc12
Potency [6]: > 11.4 µM (inactive)
activity change, negative = inhibition [1]: -13.2% (inactive)
activity change, negative = inhibition [2]: -21% (inactive)
outcome [3]: inactive
Potency [4]: > 46 µM (inactive)
Potency [5]: inactive

O=c1cc(-c2ccc(O)c(O)c2)oc2cc(O[C@@H]3O[C@@H](CO)[C@@H](O)[C@@H](O)[C@H]3O)cc(O)c12
Potency [4]: > 46 µM (inactive)

CN1CCN(c2nc(-c3ccoc3)nc3ccccc23)CC1
Potency [6]: > 11.4 µM (inactive)
activity change, negative = inhibition [1]: 6.84% (inactive)
activity change, negative = inhibition [2]: -2.81% (inactive)
outcome [3]: inactive
Potency [4]: > 46 µM (inactive)
Potency [5]: inactive

COc1cccc(Cn2c(=O)cnc3cnc(N(C)C)nc32)c1
Potency [6]: > 11.4 µM (inactive)
activity change, negative = inhibition [1]: -10.4% (inactive)
activity change, negative = inhibition [2]: -0.24% (inactive)
outcome [3]: inactive
Potency [4]: > 9.22 µM (inactive)
Potency [5]: inactive

COc1ccc2[nH]cc(CCNc3nc(-c4c(C)noc4C)nc4ccccc34)c2c1
Potency [6]: > 2.29 µM (inactive)
activity change, negative = inhibition [1]: -24.6% (inactive)
Potency [5]: inactive

COc1ccccc1CNc1nc(-c2ccc(C(=O)N(C)C)cc2)nc2ccccc12
Potency [6]: > 11.4 µM (inactive)
activity change, negative = inhibition [2]: -1.92% (inactive)
outcome [3]: inactive
Potency [4]: > 46 µM (inactive)
Potency [5]: inactive
